# In PubChem BioAssay (NCI):
# The panel holds about 79,000 compounds, 15% with a hit somewhere; the sample as a whole holds those more often. A number with no mark means an inactive call. Activity calls are given as the source filed them. No stated cut-off is given here; in the data, active means growth inhibition above about 70%; inactive means the rest. Where a SMILES comes first, the peptide text is derived from it. The star is where a group is joined. Boc = CC(C)(C)OC(=O)*
# What was measured:
# [1] = NCI Yeast Anticancer Drug Screen. Data for the rad50 strain (AID 155);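 further: 0% = growth of vehicle-only cultures of the same strain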; settings: S. cerevisiae rad50 strain growth inhibition; at 50.0 µM; hits give high values
# Method in brief: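 Cells are treated with compound, grown, and their growth is then scored against vehicle-only cultures of the same repair-deficient yeast strain.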
# [2] = NCI Yeast Anticancer Drug Screen. Data for the mec2-1 strain (AID 157); settings: S. cerevisiae mec2-1 strain, at 50.0 µM, hits give high values
# Method in brief: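 Readout is yeast growth inhibition, normalised to vehicle-treated controls, in the mec2-1 strain exposed to compound.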
# [3] = NCI Yeast Anticancer Drug Screen. Data for the sgs1 mgt1 strain (AID 161);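 further: 0% = growth of cultures given vehicle only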; settings: S. cerevisiae sgs1 mgt1 strain, at 50.0 µM, hits give high values
# Method in brief: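 Yeast cells carrying a defined DNA-repair defect were exposed to test compounds. Growth inhibition was measured relative to vehicle-treated controls.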
# [4] = NCI Yeast Anticancer Drug Screen. Data for the cln2 rad14 strain (AID 165);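 further: 0% = growth equal to vehicle treated cultures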; settings: S. cerevisiae cln2 rad14 strain, at 50.0 µM, hits give high values
# Method in brief: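 Relative to vehicle controls, growth inhibition of compound-treated cln2 rad14 yeast was recorded.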
# [5] = NCI Yeast Anticancer Drug Screen. Data for the bub3 strain (AID 167); settings: S. cerevisiae bub3 mutant strain, at 50.0 µM, hits give high values
# Method in brief: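 Part of a panel of yeast mutants defective in DNA damage repair or cell cycle regulation. Each strain is grown with compound, and inhibition is calculated relative to solvent-treated cultures.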
# [6] = NCI Yeast Anticancer Drug Screen. Data for the mlh1 rad18 strain (AID 175); settings: S. cerevisiae mlh1 rad18 strain growth inhibition; at 50.0 µM; hits give high values
# Method in brief: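 Test agents were incubated with a yeast strain of defined genotype (DNA damage repair defect). Inhibition of growth was derived by comparison with vehicle-exposed cultures.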
SMILES,growth inhibition [1],growth inhibition [2] [%],growth inhibition [3] [%],growth inhibition [4] [%],growth inhibition [5],growth inhibition [6] [%]
O=C(c1ccccc1)c1ccccc1C(=O)c1ccccc1,77% (active),25.6,54,-43,70.4% (active),52
Cc1ccc(S(=O)(=O)NC(CC(C)C)C(=O)O)cc1 (stereo not drawn),6.65%,-10.6,-4.55,-34.2,1.3%,0.45
O=C(CNc1ccccn1)Nn1cnc2ccc(S(=O)(=O)Nc3ccccn3)cc2c1=O,32.2%,28,39.4,-1.1,25.6%,22.6
O=c1c2n(c(=O)c3n1CCC=3)CCC=2,-2.5%,-13.5,-0.6,-25.1,-6.85%,9.35
O=C(Nc1ccc2[nH]c3c(-c4ccccc4)nccc3c2c1)c1ccccc1[N+](=O)[O-],15.8%,-21.2,-5.3,6.65,-2.75%,5.35
CCOc1ccc2nc(SCCl)sc2c1,6.1%,-2.7,7.65,-14.9,-35.1%,2.8
Cc1cc2c(C(C)C)c(O)c(O)c(C=NCc3ccc(Br)cc3)c2c(O)c1-c1c(C)cc2c(C(C)C)c(O)c(O)c(C=NCc3ccc(Br)cc3)c2c1O,-5.6%,1.6,26.6,-22.1,-9.15%,27.8
CCOC(=O)C(SC(Cl)(S(=O)(=O)c1ccccc1)S(=O)(=O)c1ccccc1)C(=O)OCC,2.1%,10.1,-4.75,-8.75,-13%,-14.6
COc1ccc(C=Nc2ccc([N+](=O)[O-])cc2O)cc1,12.9%,2.7,12.1,-10.9,19.6%,1.6
Cc1ccc(C(=O)CSC2=NCCN2)cc1Cl,-9.75%,-21.8,-12.6,-2.2,-11.9%,19.2
CN(C)c1ccc(C(=O)c2ccc([N+](=O)[O-])cc2)cc1,-1.6%,-10,0.5,6.3,-4.95%,-8.25
O=C(C#Cc1ccccc1)N1c2ccccc2CC1c1c[nH]c2ccccc12 (stereo not drawn),-7.25%,-6.2,0.7,2.55,-2.8%,-6.85
CC(=O)Nc1cc2c(cc1Cl)-c1cc(Cl)c(Cl)cc1C2=O,-18.1%,-2.55,-9.85,-25.1,-20.7%,-17.5
Nc1nc(N)c2ncn(Cc3c(Cl)cccc3Cl)c2n1,-3.75%,-3.95,1.9,6.8,4.15%,-9.65
COC(=O)c1cc(Cl)ccc1NC(=O)C1CCCCC1,4.75%,15.8,23,27.8,15.2%,36
Cc1ccc(N=C=Nc2ccc(C)cc2)cc1,2.65%,2.65,-3.05,-9.75,2.85%,-1.5
Cc1cc(C)cc(N=Nc2c(N)nc(N)[nH]c2=O)c1,4.85%,-10.7,-49.9,-11.2,-3.2%,-7.3
CC(NC(=O)C(NC(=O)OC(C)(C)C)C(C)C)C(=O)N1CCCC1C(=O)O (stereo not drawn) (Boc-Val-Ala-Pro-OH; configuration not given here),-38.4%,-52.5,-41,-28.7,-20.6%,-38.4
O=c1c(-c2ccc3c(c2)OCO3)coc2cc(O)ccc12,-2.9%,-0.85,18.9,13.7,11.6%,23.1

SMILES,growth inhibition [1],growth inhibition [2] [%],growth inhibition [3] [%],growth inhibition [4] [%],growth inhibition [5],growth inhibition [6] [%]
COc1cc(/C=C/c2cc(/C=C/c3ccc(O)c(OC)c3)c([N+](=O)[O-])cc2[N+](=O)[O-])ccc1O,66.3%,23.8,42.4,-4.45,7.15%,47.7
c1ccc(C2OC(c3ccccc3)c3ccccc32)cc1 (stereo not drawn),7.55%,-6.8,12.4,-2.05,24.1%,12.2
C=C1C2CCC3(CCC4C5(C)CCCC4(C=NC5)C3C2)C1O (stereo not drawn),8.5%,-10.7,3.6,6.75,-7.3%,1.6
CC(=O)OCC1OC2OC(C)(C)OC2C1NC(=O)C(F)(F)F (stereo not drawn),16.5%,-2.5,-8.15,10.3,-5.6%,9.25
CCCCCCCCCCCn1cnc2c(=S)nc[nH]c21,0.25%,5.3,-17.1,20.7,-21.2%,-21.2
COc1ccc2oc(=S)[nH]c2c1,11.8%,8.6,54.1,9.4,-4.45%,42.7
c1ccc(P(=Nc2cccc(N=P(c3ccccc3)(c3ccccc3)c3ccccc3)c2)(c2ccccc2)c2ccccc2)cc1,0.95%,6.9,28.2,-2.6,0.05%,6.6
COCC(=O)C(C(C)=O)C(c1ccc(N(C)C)cc1)C(C(C)=O)C(=O)COC (stereo not drawn),-12.2%,-10.6,-12.7,-69.7,2.8%,-9.35
CCc1occc(=O)c1O,16.6%,-6.95,-1.75,1.75,16.8%,-9.1
CC(=O)Nc1ccc2c(c1)CCCC2,5.75%,-4.45,-0.8,-71.6,-2.95%,-16.4
CC1COC(C)(C2CC2)O1 (stereo not drawn),6.6%,9.95,-24.4,-13.7,7.45%,6.5
CC(=O)NC1C(OCc2ccccc2)OC(COC(=O)CCCCCCCCCCNc2ccc([N+](=O)[O-])c3[nH]c4ccccc4c(=O)c23)C(O)C1OC(C)C(=O)NC(C)C(=O)NC(CCC(N)=O)C(=O)OCc1ccccc1 (stereo not drawn),30.7%,9.8,-3.3,14.4,6.15%,12.9
Cc1nn2c(-c3ccccc3)cnnc2c1-c1ccccc1,-19.4%,-21.1,-12.8,-26.1,6.75%,-10.8
O=C(N/N=C/c1ccc(Cl)cc1Cl)c1cccc([N+](=O)[O-])c1,0.65%,-8.7,32.5,-6.95,2.3%,24.4
CCC(=O)C12CCCC1=NC(=N)N=C2C1=NC(=N)N=C2CCCC21C(=O)CC (stereo not drawn),-10.3%,12.4,-14.2,2.75,-1.7%,5.2
CC(=O)OCCc1ccc2c(c1)OCO2,-0.1%,-11.8,6.05,-30.9,-16.9%,-6.15
N[C@H](CCC(=O)NCP(=O)(O)O)C(=O)O,-43.7%,-42.6,-44.7,-7.1,-10.8%,-41.1
CC1(C)C2C=CC1(C)C1(CC2)OCCO1 (stereo not drawn),10.5%,17.5,-20.5,20.8,-55.8%,-115
C/C(=N\N=C(N)N)C(CN(CC(C)C)CC(C)C)C(=O)Nc1ccc(C)cc1C (stereo not drawn),7.6%,6.55,10.3,38.3,-3.85%,13.8
